Measured values: PubChem BioAssay (NCATS)
Inconclusive results are not listed. The source made the active and inactive calls. Unless noted, calls follow the shape of the dose curve; as a rule, active = well fitted curve in either direction with a large enough effect (not every such curve was filed as active); inconclusive = small, poorly fitted or top-dose-only effect, or another doubt; inactive = flat fitted curve, though single readings scatter.

Tests used:
[1] = AP1 Signaling Pathway (AID 357); details: ME-180 AP-1-bla reporter, EGF-induced, beta-lactamase ratio, 5 h; at 17.2 µM (top of the series) unless noted;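 also: ME-180 reporter cells stimulated with EGF at its EC50 level; % is scaled to controls: 0 for no effect and ±100 for the full control effect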
Outline: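 Cells are seeded overnight, exposed to compound titrations and an EC50 level of EGF for 5 hours at 37 °C, then loaded with CCF4 dye for 2.5 hours. Beta-lactamase activity under the AP-1 element is read as a blue/green ratio.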

[2] = NFAT Signaling Pathway (AID 444); details: Jurkat NFAT-bla M1, carbachol, beta-lactamase ratio, 5 h; at 17.2 µM (top of the series) unless noted;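 also: carbachol stimulus at about its EC50 of 1 µM final; % is scaled to controls: 0 for no effect and ±100 for the full control effect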
Outline: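 Jurkat cells with NFAT-driven β-lactamase reporter and co-expressed M1 receptor, stimulated with carbachol (final 1 uM, ~EC50), compound titration, 5 h at 37 °C. CCF4 loaded 1 h at RT; 460/530 nm ratio gave %activity and AC50.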

[3] = target: Glucocorticoid receptor (Homo sapiens) (UniProt P04150); assay: GR-GFP Redistribution (AID 450;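 active = compounds whose dose series gives a full or clear partial fitted curve of increased nuclear translocation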; also: potency is read from the fitted curve at half-maximal effect)
Sequence of Glucocorticoid receptor (Homo sapiens) (P04150 whole entry, looked up): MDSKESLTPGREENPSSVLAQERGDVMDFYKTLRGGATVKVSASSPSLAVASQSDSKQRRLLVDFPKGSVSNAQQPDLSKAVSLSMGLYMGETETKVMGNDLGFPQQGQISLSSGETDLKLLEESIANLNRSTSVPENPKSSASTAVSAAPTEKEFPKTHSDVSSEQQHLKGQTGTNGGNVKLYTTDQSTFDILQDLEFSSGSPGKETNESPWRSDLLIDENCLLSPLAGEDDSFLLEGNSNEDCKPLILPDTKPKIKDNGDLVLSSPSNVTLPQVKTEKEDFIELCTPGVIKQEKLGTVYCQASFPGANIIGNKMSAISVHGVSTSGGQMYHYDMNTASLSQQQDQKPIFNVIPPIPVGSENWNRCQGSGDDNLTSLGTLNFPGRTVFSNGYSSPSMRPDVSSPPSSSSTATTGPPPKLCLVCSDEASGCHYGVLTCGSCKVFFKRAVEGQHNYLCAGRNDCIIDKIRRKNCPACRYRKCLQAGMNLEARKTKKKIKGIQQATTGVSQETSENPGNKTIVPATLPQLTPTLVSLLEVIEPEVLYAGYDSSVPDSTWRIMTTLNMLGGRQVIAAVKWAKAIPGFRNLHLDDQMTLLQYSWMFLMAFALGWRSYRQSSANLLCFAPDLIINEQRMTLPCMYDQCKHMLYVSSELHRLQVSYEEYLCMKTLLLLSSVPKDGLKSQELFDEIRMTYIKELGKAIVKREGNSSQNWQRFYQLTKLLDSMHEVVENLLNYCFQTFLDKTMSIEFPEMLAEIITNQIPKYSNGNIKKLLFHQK

[4] = target: Mitogen-activated protein kinase 10 (Mus musculus) (UniProt Q61831); assay: JNK3 AlphaScreen Assay (AID 530);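 also: kinase came from lysate of stimulated human HepG2 cells; signal reports phosphorylation of biotinylated GST-cJun 1-79 at Ser73 with 10 µM ATP; % is scaled to controls: 0 for no effect and ±100 for the full control effect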
Outline: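 Pre-activated (IL-1β/TNFα) JNK3 in HepG2 lysates phosphorylates biotin-GST-cJun(1-79), 10 uM ATP; anti-phospho-cJun(Ser73) AlphaScreen read at room temperature, pH 7.6 Tris buffer. Compounds pre-incubated 15 min as titrations.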

[5] = target: Guanine nucleotide-binding protein G(i) subunit alpha-1 (Homo sapiens) (UniProt P63096); assay: qHTS Assay for Inhibitors of RGS12 GoLoco Motif Activity (Green Fluorophore) (AID 879; active = well fitted curve in the direction sought with a large enough effect; an effect the other way counts as inactive or inconclusive;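 also: 0% = labeled peptide with Gαi1 and full inhibition = labeled peptide alone without protein; negative values mean loss of peptide binding seen as reduced polarization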)
Sequence of Guanine nucleotide-binding protein G(i) subunit alpha-1 (Homo sapiens) (P63096 whole entry, looked up): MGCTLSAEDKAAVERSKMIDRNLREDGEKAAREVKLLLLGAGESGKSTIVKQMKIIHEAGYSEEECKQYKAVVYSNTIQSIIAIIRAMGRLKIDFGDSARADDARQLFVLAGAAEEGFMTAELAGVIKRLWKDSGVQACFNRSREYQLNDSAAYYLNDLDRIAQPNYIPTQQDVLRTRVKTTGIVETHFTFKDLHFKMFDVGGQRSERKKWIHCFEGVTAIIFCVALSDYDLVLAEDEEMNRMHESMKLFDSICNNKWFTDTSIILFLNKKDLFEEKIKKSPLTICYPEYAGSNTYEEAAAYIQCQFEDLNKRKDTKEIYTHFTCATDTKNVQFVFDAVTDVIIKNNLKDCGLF
Outline: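 Fluorescence polarization assay: 50 nM Gαi1 with 10 nM FITC-labeled RGS12 GoLoco peptide in 10 mM Tris pH 7.5, 150 mM NaCl, 0.1 mM GDP, 0.05% NP40, 10 min at room temperature with compound.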

[6] = target: Pyruvate kinase (Leishmania mexicana) (UniProt Q27686); assay: qHTS Validation Assay for Inhibitors of Leishmania Mexicana Pyruvate Kinase (AID 945; active = well fitted curve in the direction sought with a large enough effect; an effect the other way counts as inactive or inconclusive;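 also: 0% = DMSO only neutral control wells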)
Sequence of Pyruvate kinase (Leishmania mexicana) (Q27686 2-499 E452W): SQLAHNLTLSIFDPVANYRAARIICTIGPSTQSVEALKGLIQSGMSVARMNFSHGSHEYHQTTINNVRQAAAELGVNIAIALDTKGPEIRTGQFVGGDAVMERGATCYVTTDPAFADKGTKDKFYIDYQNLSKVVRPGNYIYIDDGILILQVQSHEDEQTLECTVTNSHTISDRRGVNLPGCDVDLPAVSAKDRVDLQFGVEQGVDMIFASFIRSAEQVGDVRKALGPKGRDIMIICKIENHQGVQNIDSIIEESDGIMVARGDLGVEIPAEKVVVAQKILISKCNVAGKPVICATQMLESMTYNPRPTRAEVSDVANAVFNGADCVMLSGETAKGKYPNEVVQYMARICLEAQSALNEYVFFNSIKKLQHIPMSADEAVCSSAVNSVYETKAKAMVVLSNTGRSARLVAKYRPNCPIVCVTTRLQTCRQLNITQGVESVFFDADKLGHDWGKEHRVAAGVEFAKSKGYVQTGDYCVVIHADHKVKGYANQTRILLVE
Outline: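 Compounds are tested as eight-point concentration series. Reactions contain 0.2 nM LmPYK E451W, 0.5 mM PEP, 0.1 mM ADP, 7 mM MgCl2 and 50 mM KCl at pH 7.2, run 1 h at room temperature, then read by PKLight luminescence.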

[7] = target: Pyruvate kinase PKM (Homo sapiens) (UniProt P14618); assay: qHTS Assay for Activators of Human Muscle Pyruvate Kinase (AID 954; active = well fitted curve in the direction sought with a large enough effect, not every such curve was filed as active;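 also: 0% = uninhibited enzyme and -100% = no enzyme or full thiadiazolimine inhibition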)
Sequence of Pyruvate kinase PKM (Homo sapiens) (P14618 whole entry, looked up): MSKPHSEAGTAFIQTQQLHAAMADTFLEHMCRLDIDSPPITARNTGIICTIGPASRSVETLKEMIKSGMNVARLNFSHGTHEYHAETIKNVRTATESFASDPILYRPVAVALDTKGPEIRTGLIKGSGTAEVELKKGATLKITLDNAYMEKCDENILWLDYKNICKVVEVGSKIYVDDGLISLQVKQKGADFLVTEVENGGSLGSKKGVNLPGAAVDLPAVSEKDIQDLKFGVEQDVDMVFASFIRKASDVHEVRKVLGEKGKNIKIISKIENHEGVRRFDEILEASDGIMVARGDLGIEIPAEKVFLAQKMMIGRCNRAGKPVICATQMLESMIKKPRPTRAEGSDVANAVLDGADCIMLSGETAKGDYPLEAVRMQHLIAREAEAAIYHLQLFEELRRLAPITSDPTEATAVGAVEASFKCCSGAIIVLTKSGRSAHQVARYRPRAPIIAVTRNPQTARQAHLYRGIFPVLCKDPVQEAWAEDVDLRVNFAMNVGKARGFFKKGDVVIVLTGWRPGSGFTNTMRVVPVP
Outline: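 Reaction: 0.1 nM purified PKM2 with 0.5 mM phosphoenolpyruvate and 0.1 mM ADP, room temperature, 1 h. Readout: luciferase-based ATP luminescence after stop reagent. Activators judged against a 0.3 nM enzyme column.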

[8] = target: Alpha-galactosidase A (Homo sapiens) (UniProt P06280); assay: Counterscreen for Glucocerebrosidase Inhibitors: qHTS Assay for Human alpha-Galactosidase at pH 4.5 (AID 992; active = well fitted curve in the direction sought with a large enough effect; an effect the other way counts as inactive or inconclusive; also: 0% is about no effect)
Sequence of Alpha-galactosidase A (Homo sapiens) (P06280 whole entry, looked up): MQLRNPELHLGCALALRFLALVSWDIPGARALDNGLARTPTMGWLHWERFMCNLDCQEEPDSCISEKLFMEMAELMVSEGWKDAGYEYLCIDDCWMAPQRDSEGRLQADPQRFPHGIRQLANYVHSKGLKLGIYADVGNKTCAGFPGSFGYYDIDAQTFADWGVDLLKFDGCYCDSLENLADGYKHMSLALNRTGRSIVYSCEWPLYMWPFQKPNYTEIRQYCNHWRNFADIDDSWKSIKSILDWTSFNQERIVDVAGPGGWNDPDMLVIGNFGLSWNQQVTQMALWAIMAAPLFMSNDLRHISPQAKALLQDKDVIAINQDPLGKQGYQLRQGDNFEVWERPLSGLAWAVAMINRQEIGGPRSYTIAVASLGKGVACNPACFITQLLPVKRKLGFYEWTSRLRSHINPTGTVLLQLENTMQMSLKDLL
Outline: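 Concentration-response curves (0.7 nM to 77 uM final) were modeled with the Hill equation to give AC50. Reactions: 2 nM enzyme, 80 uM fluorogenic alpha-galactoside, pH 4.5 citric acid buffer, 20 min, room temperature.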

[9] = target: alpha-glucosidase (Oryza sativa, rice) (UniProt Q653V4); assay: Counterscreen for Glucocerebrosidase Inhibitors: qHTS Assay for Rice alpha-Glucosidase at pH 5.0 (AID 997; active = well fitted curve in the direction sought with a large enough effect; an effect the other way counts as inactive or inconclusive;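 also: 0% = full activity with enzyme and -100% = basal without enzyme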)
Outline: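 Rice alpha-glucosidase (4 nM final) with 400 uM 4-methylumbelliferyl-alpha-D-glucopyranoside in citrate buffer pH 5.0, 20 min at room temperature, stopped at pH 10; fluorescence 365/440 nm, compounds 0.7 nM–77 uM, AC50 from Hill fits.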

[10] = target: Cytochrome P450 2C9 (Homo sapiens) (UniProt P11712); assay: qHTS Assay for Inhibitors and Substrates of Cytochrome P450 2C9 (AID 883; active = well fitted curve in the direction sought with a large enough effect; an effect the other way counts as inactive or inconclusive; also: % is scaled to controls: 0 for no effect and ±100 for the full control effect; nearly all actives have a fitted effect of over 60% in size)
Sequence of Cytochrome P450 2C9 (Homo sapiens) (P11712 whole entry, looked up): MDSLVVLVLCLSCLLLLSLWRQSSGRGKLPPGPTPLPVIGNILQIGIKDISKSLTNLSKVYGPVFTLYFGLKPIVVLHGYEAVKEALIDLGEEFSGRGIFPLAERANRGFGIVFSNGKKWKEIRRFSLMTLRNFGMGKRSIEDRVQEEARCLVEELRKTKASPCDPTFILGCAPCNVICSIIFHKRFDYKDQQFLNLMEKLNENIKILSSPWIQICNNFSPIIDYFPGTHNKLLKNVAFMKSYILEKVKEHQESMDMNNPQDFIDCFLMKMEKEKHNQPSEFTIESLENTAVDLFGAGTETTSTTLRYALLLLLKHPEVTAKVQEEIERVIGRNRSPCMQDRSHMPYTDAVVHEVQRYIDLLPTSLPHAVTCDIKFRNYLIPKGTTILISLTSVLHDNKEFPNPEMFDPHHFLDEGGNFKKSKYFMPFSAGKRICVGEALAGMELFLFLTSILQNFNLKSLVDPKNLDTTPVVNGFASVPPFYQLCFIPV
Outline: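 Signal: luciferase luminescence reporting luciferin produced by CYP2C9. Conditions: 10nM enzyme, Luciferin-H 100uM at KM, 25mM KPO4, 37C, 60 min NADPH-driven reaction. Reference: 57uM sulphaphenazole as 100% inhibition.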

[11] = target: Cytochrome P450 3A4 (Homo sapiens) (UniProt P08684); assay: qHTS Assay for Activators of Cytochrome P450 3A4 (AID 885; active = well fitted curve in the direction sought with a large enough effect; an effect the other way counts as inactive or inconclusive; also: nearly all actives have a fitted effect of over 65% in size)
Sequence of Cytochrome P450 3A4 (Homo sapiens) (P08684 whole entry, looked up): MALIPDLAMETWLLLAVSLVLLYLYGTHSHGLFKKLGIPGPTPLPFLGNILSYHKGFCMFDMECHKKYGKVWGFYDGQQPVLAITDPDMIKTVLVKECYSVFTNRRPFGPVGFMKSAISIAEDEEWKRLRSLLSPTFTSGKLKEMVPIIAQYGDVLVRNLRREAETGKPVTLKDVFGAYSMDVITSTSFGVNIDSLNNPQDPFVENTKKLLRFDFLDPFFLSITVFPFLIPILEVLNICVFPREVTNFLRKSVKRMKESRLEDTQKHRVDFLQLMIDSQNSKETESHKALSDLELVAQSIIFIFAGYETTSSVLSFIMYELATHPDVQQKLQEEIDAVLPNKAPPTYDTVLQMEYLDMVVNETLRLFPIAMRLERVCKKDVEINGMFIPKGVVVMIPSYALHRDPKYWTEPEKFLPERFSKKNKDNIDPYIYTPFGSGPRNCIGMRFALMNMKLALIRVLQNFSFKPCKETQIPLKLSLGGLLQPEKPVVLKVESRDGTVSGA
Outline: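 Steps: enzyme/substrate mix dispensed; compound added, 10 min RT; NADPH regeneration solution added, 60 min RT; luciferin detection buffer stops reaction; 20 min later luminescence measured.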

[12] = qHTS Assay for Identification of Small Molecule Agonists for Thrombopoietin (TPO) Signaling Pathway (AID 917; active = well fitted curve in the direction sought with a large enough effect; an effect the other way counts as inactive or inconclusive; also: % is scaled to controls: 0 for no effect and ±100 for the full control effect)
Outline: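 Murine Ba/F3 cells expressing human TPO receptor and GPIIb-promoter luciferase, IL-3-starved overnight, given compound plus TPO at 26 pM (EC50). After 24 h at 37 C, 5% CO2, luminescence read.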

[13] = Stat Signaling Pathway (AID 446); details: ME-180 SIE beta-lactamase reporter, IL-6 stimulated, 5 h; at 17.2 µM (top of the series) unless noted
Outline: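 Screening format detects activators and inhibitors alike: ME-180 SIE-bla cells stimulated at 40 pM IL-6 for 5 hrs with compound, then dual-emission beta-lactamase read at 405 nm excitation.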

[14] = target: 3',5'-cyclic-AMP phosphodiesterase 4B (Homo sapiens) (UniProt Q07343); assay: qHTS Assay for Inhibitors of PDE-IV (AID 607; active = well fitted activation curve with a large enough effect in the main read-out, with a control signal flat, not every such curve was filed as active; also: % of control where 0% means no effect)
Sequence of 3',5'-cyclic-AMP phosphodiesterase 4B (Homo sapiens) (Q07343 whole entry, looked up): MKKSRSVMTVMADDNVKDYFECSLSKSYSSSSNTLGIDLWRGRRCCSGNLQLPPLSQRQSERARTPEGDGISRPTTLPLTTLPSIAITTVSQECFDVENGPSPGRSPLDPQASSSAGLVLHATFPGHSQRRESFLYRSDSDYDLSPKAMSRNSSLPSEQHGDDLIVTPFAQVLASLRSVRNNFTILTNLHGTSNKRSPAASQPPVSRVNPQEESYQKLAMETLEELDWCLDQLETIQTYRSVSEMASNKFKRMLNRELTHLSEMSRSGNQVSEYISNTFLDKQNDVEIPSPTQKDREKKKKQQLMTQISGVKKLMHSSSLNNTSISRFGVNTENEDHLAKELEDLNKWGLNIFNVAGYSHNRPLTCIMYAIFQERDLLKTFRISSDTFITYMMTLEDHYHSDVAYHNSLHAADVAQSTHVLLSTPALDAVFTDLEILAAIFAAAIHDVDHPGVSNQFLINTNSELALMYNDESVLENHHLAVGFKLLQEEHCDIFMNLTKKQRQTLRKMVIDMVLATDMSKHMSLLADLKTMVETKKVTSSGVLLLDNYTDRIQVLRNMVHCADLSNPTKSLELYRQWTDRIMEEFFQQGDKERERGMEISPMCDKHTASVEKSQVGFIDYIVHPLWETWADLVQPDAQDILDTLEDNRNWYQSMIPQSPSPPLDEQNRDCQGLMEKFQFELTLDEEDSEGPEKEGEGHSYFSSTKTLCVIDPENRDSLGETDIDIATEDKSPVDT
Outline: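 The readout is membrane depolarisation from a cAMP-sensing CNG channel, detected with a potential dye at ex 535/em 590. Cells were HEK293-derived (endogenous PDE-IV) at 1000 cells/well, titrated up to 22.9 uM final.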

[15] = target: Muscarinic acetylcholine receptor M1 (Rattus norvegicus) (UniProt P08482); assay: qHTS Assay for Antagonists of Acetylcholine Muscarinic M1 Receptor: Measurement of IP-One Response (AID 944; active = well fitted curve in the direction sought with a large enough effect; an effect the other way counts as inactive or inconclusive; also: nearly all actives have a fitted effect of over 75% in size)
Sequence of Muscarinic acetylcholine receptor M1 (Rattus norvegicus) (P08482 whole entry, looked up): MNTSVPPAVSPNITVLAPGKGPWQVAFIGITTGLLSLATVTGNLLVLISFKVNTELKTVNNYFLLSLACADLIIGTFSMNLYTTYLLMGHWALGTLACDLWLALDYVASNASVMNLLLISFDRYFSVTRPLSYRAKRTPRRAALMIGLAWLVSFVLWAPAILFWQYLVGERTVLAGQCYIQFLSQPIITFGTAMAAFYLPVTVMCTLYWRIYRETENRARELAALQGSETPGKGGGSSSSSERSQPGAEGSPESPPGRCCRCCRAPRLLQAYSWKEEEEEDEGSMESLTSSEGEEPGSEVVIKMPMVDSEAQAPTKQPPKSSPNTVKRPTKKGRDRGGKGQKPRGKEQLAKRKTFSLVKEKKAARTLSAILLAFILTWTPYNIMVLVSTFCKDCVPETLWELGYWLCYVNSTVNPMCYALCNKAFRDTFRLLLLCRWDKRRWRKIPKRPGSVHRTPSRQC
Outline: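 M1-CHO (rat), 2000 cells/well, overnight recovery; cpd 10 min; carbachol EC80 (200 nM), 30 min, HEPES buffer + 50 mM LiCl pH 7.4; IP-One HTRF, Ex 337, Em 620/665 nm.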

Nc1nonc1-c1noc(-c2ccccc2)n1
inactive: activity change, negative = inhibition [1] 7.84% | activity change, negative = inhibition [2] -13.1% | Potency [3] > 20.6 µM

CC1(C)C2CCC1(C)C(OC(=O)CC(=O)O)C2 (centres undefined)
inactive: activity change, negative = inhibition [1] 4.82% | activity change, negative = inhibition [2] 8.38% | Potency [3] > 20.6 µM

c1ccc2c(c1)[nH]c1c(N3CCC4(CC3)OCCO4)ncnc12
inactive: activity change, negative = inhibition [1] -1.63% | activity change, negative = inhibition [2] 7.49% | Potency [3] > 20.6 µM

N#Cc1c2c(c(-c3ccccc3)[nH]c1=O)CCCC2
inactive: activity change, negative = inhibition [1] 5.23% | activity change, negative = inhibition [2] 10.7% | Potency [3] > 20.6 µM

O=C(/C=C/c1ccccc1)c1ccccc1
inactive: activity change, negative = inhibition [1] 19.8% | activity change, negative = inhibition [2] -14.4% | Potency [3] > 20.6 µM

CCCCOC(=O)CSc1nc(N)c(C#N)c(-c2ccc(OC)cc2)c1C#N
inactive: activity change, negative = inhibition [1] -13.6% | activity change, negative = inhibition [2] -0.768% | Potency [3] > 20.6 µM

Cc1cccc(C)c1N1C(=O)C2ON(c3ccccc3)C(c3ccncc3)C2C1=O (centres undefined)
inactive: activity change, negative = inhibition [1] 1.5% | activity change, negative = inhibition [2] 11.5% | Potency [3] > 20.6 µM

Cc1nn(-c2cccc(Cl)c2)c2c1C(c1ccncc1)C(C#N)=C(N)O2 (centres undefined)
inactive: activity change, negative = inhibition [1] 17.6% | activity change, negative = inhibition [2] -16.8% | Potency [3] > 20.6 µM

Cn1ncc(N=Cc2ccccc2)c1C(N)=O
inactive: activity change, negative = inhibition [1] 5.51% | activity change, negative = inhibition [2] 6.04% | Potency [3] > 20.6 µM

Clc1ccc(SCc2cn3ccsc3n2)cc1
inactive: activity change, negative = inhibition [1] -22.5% | activity change, negative = inhibition [2] 9.85% | Potency [3] > 20.6 µM

Cc1ccc(N(CN2C(=O)NC(C)(C)C2=O)CN2C(=O)NC(C)(C)C2=O)cc1
inactive: activity change, negative = inhibition [1] 5% | activity change, negative = inhibition [2] 15.5% | Potency [3] > 20.6 µM

O=S(=O)(NCc1cccnc1)c1cccc2nsnc12
inactive: activity change, negative = inhibition [1] 6.05% | activity change, negative = inhibition [2] -11.1% | Potency [3] > 20.6 µM

N#Cc1c(N)nc(SCC(=O)NCc2ccc3c(c2)OCO3)c(C#N)c1-c1cccs1
inactive: activity change, negative = inhibition [1] -27.2% | activity change, negative = inhibition [2] -13.6% | Potency [3] > 20.6 µM

CCn1cc(C(=O)NCc2ccccn2)c(=O)c2cc(F)c(N3CCN(C)CC3)cc21
inactive: activity change, negative = inhibition [1] -1.53% | activity change, negative = inhibition [2] -29.8% | Potency [3] > 20.6 µM

Cc1cc(=O)oc(C)c1C(=O)NCCN1CCOCC1
inactive: activity change, negative = inhibition [1] 11.5% | activity change, negative = inhibition [2] 7.8% | Potency [3] > 20.6 µM

COc1cc(-c2nn3c(COc4ccccc4)nnc3s2)cc(OC)c1OC
inactive: activity change, negative = inhibition [1] 0.0695% | activity change, negative = inhibition [2] 11.1% | Potency [3] > 20.6 µM

Fc1cc(F)c(F)c(SCCc2ccncc2)c1F
inactive: activity change, negative = inhibition [1] -7.09% | activity change, negative = inhibition [2] -5.43% | Potency [3] > 20.6 µM

CN(C)CCCO[C@H]1[C@H]([C@H](O)CO)O[C@H]2OC(C)(C)O[C@@H]21
inactive: Potency [4] | outcome [5] | Potency [6] | outcome [7] | outcome [8] | outcome [9]

CCCCCCCCCCCCCCCCCC(=O)NC[C@@H](COP(=O)([O-])OCC[N+](C)(C)C)OCC
inactive: outcome [5] | Potency [10] | Potency [11] | Potency [12] | Potency [6] | outcome [7] | outcome [8] | outcome [9]

CC1(C)Cc2c(C#N)c(OCC(=O)c3ccccc3)nc(-c3ccoc3)c2CO1
inactive: activity change, negative = inhibition [1] 20.6% | activity, negative = inhibition [13] 12.9% | Potency [3] > 20.6 µM

CCCCCCCCCC(=O)N[C@@H](CN1CCOCC1)[C@@H](O)c1ccccc1
inactive: activity change, negative = inhibition [1] 5.88% [at 38 µM] | activity change, negative = inhibition [2] 1.34% [at 38 µM] | Potency [3] > 46 µM | Potency [4] | Potency [14] | outcome [5] | Potency [12] | Potency [15] | Potency [6] | outcome [7] | outcome [8] | outcome [9]

CCN1CCc2c(C#N)c(N3CCOCC3)nc(NCc3ccccc3)c2C1
inactive: activity change, negative = inhibition [1] 1.6% | activity, negative = inhibition [13] 1.47%

CCOc1ccc(C2=Nn3c(nnc3-c3ccccn3)SC2)cc1
inactive: activity change, negative = inhibition [1] -11.7% | activity, negative = inhibition [13] 3.43% | Potency [3] > 20.6 µM

C=CCSc1nnc2n(CCc3ccccc3)c(=O)c3c4c(sc3n12)COC(C)(C)C4
inactive: activity change, negative = inhibition [1] -23.5% | activity, negative = inhibition [13] -18.1% | Potency [3] > 20.6 µM

C1CCCN(CCCCN2CCCCCC2)CC1
inactive: activity change, negative = inhibition [1] 3.84% | activity, negative = inhibition [13] 16% | Potency [3] > 20.6 µM

Cc1cc(N2C(=O)C(=O)/C(=C(/O)c3ccccc3)C2c2cccc(Br)c2)no1 (centres undefined)
inactive: activity change, negative = inhibition [1] -11.1% | activity, negative = inhibition [13] -23.1% | Potency [3] > 20.6 µM

CC[C@H]1OC(=O)C[C@@H](O)[C@H](C)[C@@H](O[C@@H]2O[C@H](C)C[C@H](N(C)C)[C@H]2O)[C@@H](CC=O)C[C@@H](C)C(=O)C=C[C@]2(C)O[C@H]2[C@@H]1C
inactive: activity change, negative = inhibition [1] 1.65% | activity, negative = inhibition [13] 1.05%

O=C(c1ccc(F)cc1)N1CCC(N2CCCCCC2)CC1
inactive: activity change, negative = inhibition [1] -5.56% | activity, negative = inhibition [13] -3.47% | Potency [3] > 20.6 µM
